# Screening data (PubChem BioAssay)
# The list is not random: actives were taken first. Their share in the collection is about 1.4%.
# Chronic BCR inh = inhibitors of chronic active B-cell receptor signaling. ABC-DLBCL IkBa-CBG/CBR reporter, luminescence ratio, 4 h. 0.05% of 340,000 active. AID 493014. Potency, µM (doses to about 46.1 µM), for the others: at the top dose activity change, negative = inhibition, usual class: inhibitors; active = well fitted inhibition curve with a large enough effect in the signal ratio, with a control signal flat, not every such curve was filed as active; inconclusive = small, poorly fitted or top-dose-only effect, or effect the other way, or a change in a side signal; the % refers to the signal ratio;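 also: potency is read from the fitted curve at half-maximal effect; plate controls were basal doxycycline-induced cells for no effect and cells given 10 µM MG132 for full effect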
#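 TMD8 human ABC-DLBCL cells with doxycycline-inducible IκBα–green luciferase fusion and unfused red luciferase, in 0.5% FBS medium; compounds up to 46 uM, 4 h at 37C. Green/red luminescence ratio, filter-overlap corrected, fitted to concentration-response curves.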
# BRCA1 expr act = increases BRCA1 expression. MCF7-BRCA1-FFLuc reporter, luminescence, 48 h; response scale: scaled: vehicle 0%, 10 µM genistein 100%. Potency, µM (titrated, usually from 46.1 µM), for inactives: at the top dose activation, most hits filed as activators. 1.1% of 380,000 active. AID 624202; also: potency is read from the fitted curve at half-maximal effect; nearly all actives have a fitted effect of over 80% in size
#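 Reporter cells (MCF7, BRCA1 promoter-firefly luciferase) received library compounds across a concentration series for 48 h. End-point luminescence was measured and concentration-effect curves derived after normalization.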
# Nrf2 activator = Nrf2 pathway activation; AID 624171; AREc32 ARE-luciferase reporter (MCF7-derived line), luminescence, 24 h; 0.31% of 410,000 active; Potency, µM (doses to about 46.1 µM), without a hit: at the top dose activation, hits mostly activators; also: potency is read from the fitted curve at half-maximal effect; % of control where 0% means no effect; nearly all actives have a fitted effect of over 65% in size
#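 Steps: seed AREc32_Fluc cells (1000/well, 5% FBS OPTI-MEM); incubate overnight at 37 deg C; add 23 nL compound; incubate 24 hr; add Steady-Glo; hold 30 min RT; read luminescence.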
# N370S GC = inhibits or activates N370S mutant glucocerebrosidase; Potency, µM (series often up to 59.4 µM), for the others: at the highest dose activity change, negative = inhibition, actives largely listed as inhibitors; 0.092% of 330,000 active; N370S GC spleen homogenate, 4MU-glucoside fluorescence;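 also: potency is read from the fitted curve at half-maximal effect; 0% = full enzyme activity and -100% = no enzyme basal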
# IL-2 act = activators of IL-2. IL-2 activation reporter assay, cell-based qHTS; stimulated with anti-CD3/CD4/CD28 beads; in transgenic mouse T cells. activation, % (series mostly up to about 46 µM). 0.065% of 360,000 active; in the data active = activation above about 50%; inconclusive = mostly about 30% to 49%; also: 0% is about no effect
#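 EGFP and DsRed fluorescence is measured by plate cytometry in unstimulated transgenic mouse T cells exposed to compound for 60 minutes, then stimulated 18 hours at 37 degrees C with anti-CD3/anti-CD4 beads plus anti-CD28.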
# Integrin act MD = integrin-mediated muscular dystrophy alleviation activation. Potency, µM (series often up to 38.3 µM), without a hit: at the highest dose activation, actives largely listed as activators. alpha7betagal myoblasts, beta-gal FDG fluorescence, 48 h. 0.064% of 350,000 active. AID 624291;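 also: potency is read from the fitted curve at half-maximal effect; 100% = response of the positive control SU9516; nearly all actives have a fitted effect of over 60% in size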
#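 alpha7betagal+/- myoblasts (passage 13, 250/well) treated 48 h at 37C with compounds at 1:260 dilution of DMSO stock. Lysed, then beta-galactosidase activity read as FDG fluorescence (ex 480/em 540) after 30 min, with pre-read for autofluorescence.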
# Numbers without * were called inactive; ? = inconclusive; · = not tested or not shown; [ ] = dose if it differs, or a comment. Unless noted, calls follow the shape of the dose curve; as a rule, active = well fitted curve in the direction sought with a large enough effect; inconclusive = small, poorly fitted or top-dose-only effect, or another doubt; inactive = no such curve, though single readings can be large; an effect the other way counts as inactive or inconclusive.
SMILES,Chronic BCR inh,BRCA1 expr act,Nrf2 activator,N370S GC,IL-2 act,Integrin act MD
CCn1c(/C=C/c2c(C)n(CC)c3ccccc23)nc2ccccc2c1=O,-10%,-12%,-1%,15%,26,11%
CC(=O)N1CCN(c2ccc(NC(=O)c3cccc(Cl)c3)cc2)CC1,-1%,11µM*,0%,-1%,-1,12%
CNC(=S)N/N=C/c1c(C)c(C(=O)c2ccc(F)cc2)n2ccccc12,-6%,-42%,4%,-14%,83*,1%
c1ccc(CCn2nnc3ccccc32)cc1,-8%,13µM*,2%,6%,-1,22%
Cc1cccn2cc(CNc3ccccc3)nc12,-13%,14µM*,0%,2%,-3,14%
CCOC(=O)c1cc(-c2ccc(OC)cc2)n(CCC(=O)NCCc2ccccc2)c1C,-3%,·,5%,·,·,·
Clc1ncccc1-c1nnn(-c2ccccc2)n1,?,?,28%,0%,-1,2%
O=C(NCC1CCCO1)c1ccc([N+](=O)[O-])o1 (centres undefined),2%,-53%,10µM*,-8%,0,-48%
O=C(Nc1ccccn1)c1ccc(Br)s1,?,?,16µM*,-1%,-1,18%
COc1cc(/C=N/N2CCOCC2)ccc1OCc1ccc(Cl)cc1,-11%,2.2µM*,5%,15%,-4,17%
CCc1ccc(CNc2ccc3c(c2)ncn3CC)cc1,3%,6.3µM*,2%,-4%,-5,0%
CCOC(=O)/C(C#N)=C/Nc1ccccc1OC,-9%,2.2µM*,4%,-4%,-3,4%
C[C@@H]1CN=C2N(CCNC(=O)CCC3CCCCC3)[C@H](Cc3ccc(O)cc3)CN21,-19%,0%,-1%,-12%,2,-18%
COc1ccc(CCc2c[nH]c(=O)c3cncnc23)cc1OC,·,6%,·,·,·,·
Cc1cc(S(=O)(=O)N2CCCCC2)ccc1OCC(=O)N1CCOCC1,3%,5%,0%,-4%,-4,8%
COc1cccc(/C=N/n2nnnc2N)c1,0%,-18%,2%,17%,2,-16%
CC1CCc2c(sc(NC(=O)c3noc4c3CCCC4)c2C(N)=O)C1 (centres undefined),·,?,0%,·,-1,11%
Cc1cccc(-n2nnc(C(=O)Nc3ccc(F)cc3)c2N)c1,?,4.5µM*,2%,3%,1,2%
CC(=O)N1CCN(c2ccc(NC(=O)c3ccc(Cl)cc3)cc2)CC1,?,1%,-1%,-8%,4,9%
CCCn1c(SCc2nc(-c3ccccc3OCC)no2)nnc1-c1ccc(Cl)cc1,·,·,-2%,·,·,·
Fc1cccc(C2NN=C(c3ccccc3)S2)c1 (centres undefined),-19%,49%,3.5µM*,-3%,-3,-18%
CC1=C(C(=O)N2CCCCCC2)CC(CC(=O)NC(c2ccccc2)c2ccccc2)C(=O)N1Cc1ccccc1 (centres undefined),·,-16%,-1%,·,1,·
O=c1c2ccccc2nnn1COc1cccc2ccccc12,-4%,8.9µM*,12%,28%,0,-36%
Clc1cccc(CSc2ncnc3c2ncn3C2CCCCO2)c1 (centres undefined),·,5.6µM*,3%,·,0,8%
Cc1ccc(NS(=O)(=O)c2ccc(N3CCN(c4ccc(O)cc4)CC3)c([N+](=O)[O-])c2)c(C)c1,?,-100%,6%,14µM*,-5,21%
SMILES,Chronic BCR inh,BRCA1 expr act,Nrf2 activator,N370S GC,IL-2 act,Integrin act MD
CCN1C(=O)/C(=C\C=C\c2ccccc2[N+](=O)[O-])SC1=S,-9%,-36%,5µM*,7%,0,3%
c1csc(-c2nc3ccccc3s2)c1,22%,7.9µM*,?,5%,0,4%
CN(C(=O)C1CCOC1)c1nnc(-c2ccccn2)s1 (centres undefined),?,?,-1%,1%,-1,15%
C/C(=N\Nc1ncc(Cl)cc1Cl)c1ccc(OC(F)F)cc1,?,37%,5%,-4%,-1,11%
Cc1cc2nc(-c3ccco3)c(CC(C)(C)C)n2c(C)c1Br,·,-17%,29%,·,0,·
C/C=C(\CS(=O)(=O)c1ccccc1)S(=O)(=O)c1ccccc1,?,3%,13µM*,-13%,-5,-19%
N#C/C(=C\c1ccc(N2CCOCC2)cc1)c1ccccc1,?,?,4%,5%,0,7%
Cc1ccc2c(=O)cc(C(=O)Nc3c(C)n(C)n(-c4ccccc4)c3=O)oc2c1C,·,·,-1%,·,·,·
CCCOc1ccc(C(=O)Nc2ccc(NC(=O)c3ccccc3)c(C)c2)cc1,·,·,-1%,·,·,·
N#Cc1ccccc1OCc1nnc(-c2ccccc2Br)o1,-2%,?,4%,21%,1,1%
COc1cc(-c2nnc3n2CCCCC3)cc(OC)c1OC,-5%,-9%,0%,6%,0,14%
COc1ccccc1C(=O)Nc1ccccn1,?,12%,11µM*,2%,-1,20%
Cc1csc(NC(=O)c2ccncc2)n1,9%,-20%,5%,-3%,-3,-21%
COc1ccc(/C(C#N)=C/c2ccccn2)cc1,?,2.8µM*,22%,?,-2,1%
CC(=O)c1ccc(NC(=O)c2cccc(N3C(=O)c4ccccc4C3=O)c2)cc1,-12%,11%,-1%,-2%,-4,13%
COc1ccccc1C1=Nn2c(nnc2-c2ccccc2C)SC1,·,·,·,1%,·,·
Cc1cc(C)nc(N/N=C/C(Cl)=C/c2ccccc2)n1,?,10µM*,4%,·,-3,-25%
Cc1ccc(Nc2nc3ccccc3s2)cc1,?,-18%,7%,19%,0,-9%
C/C(=N\NC(=O)c1cccc(O)c1)c1cccc(NC(=O)c2ccc(F)cc2)c1,?,4µM*,2%,-4%,1,-26%
COc1cc(/C=c2\sc3nc(=O)c(-c4ccccc4)nn3c2=O)ccc1OCCC(C)C,7%,22%,0%,4%,100*,-13%
O=C(COc1ccc(Br)cc1)N1CCc2ccccc21,7%,7.1µM*,0%,20%,-1,-22%
Cc1ccc(OC(C)C(=O)Nc2cc(C)on2)cc1 (centres undefined),?,-2%,0%,-5%,1,-28%
Cc1ccn(CCC(=O)N2CCCC(N3CCN(c4ccccc4C)CC3)C2)n1 (centres undefined),·,6%,0%,·,-2,7%
Cc1onc(-c2ccccc2Cl)c1C(=O)Nc1nnc(C2CCCCC2)s1,·,-6%,·,·,·,·
CN(Cc1ccco1)c1ncnc2ccc(-c3ccccc3C(F)(F)F)cc12,·,·,·,-2%,·,·
